Shown are actives, neighbours in structure and some others; about 12% of the full set was active somewhere.
FMDV inh: antivirals against foot and mouth disease virus | FMDV antiviral cell-based qHTS | Potency, µM (top dose mostly 57.9 µM), without a hit: at the top dose activity change, negative = inhibition, most hits filed as inhibitors | 410,000 tested, 1.2% active | AID 1159524; calls by dose curve; tested in HEK293T cells; further: read-out not given here; potency means the concentration at half of the fitted maximal effect; on the % scale 0 is the no-effect control and ±100 the full control effect; nearly all actives have a fitted effect of over 45% in size
Sm TGR inh: inhibitors of Schistosoma mansoni thioredoxin glutathione reductase. 360,000 tested, 3% active. Potency, µM (titrated, usually from 114 µM), for inactives: top-dose activity change, negative = inhibition, usual class: inhibitors. purified TGR, DTNB reduction, TNB absorbance 405 nm. Q962Y6; active means well fitted inhibition curve with a large enough effect; inconclusive means small, poorly fitted or top-dose-only effect; inactive means no such curve, though single readings can be large or run the other way; further: potency means the concentration at half of the fitted maximal effect; on the % scale 0 is the no-effect control and ±100 the full control effect; nearly all actives have a fitted effect of over 60% in size
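TGR 20 nM + NADPH 100 uM (dispensed conc.), cpd preinc 15 min RT; start with NADPH (500 uM addition) then DTNB (15 mM addition). Kinetic TNB absorbance, 405 nm filter. Four-parameter Hill fit across titration.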
Cycloheximide cs: counter-screen hit for Shiga toxin inhibitors, cycloheximide. cell reporter, cycloheximide protein synthesis inhibition counterscreen. max response, %. 300,000 tested, 12% active; in the data active means max response mostly above about 13%, no sharp cut-off; inactive means mostly below about 14%; further: read at 38.3 µM for the half of the compounds with a filed dose; 0% is about no effect
Shiga inhibitor: Shiga toxin inhibition | Vero cells, Shiga toxin protein synthesis inhibition reporter | inhibition, % at 38.7 µM | 290,000 tested, 9.2% active | AID 2315; in the data active means inhibition mostly above about 28%, no sharp cut-off; inactive means mostly below about 43%; further: 0% is about no effect
* marks the source's active call; other numbers are inactive results; i = inactive; ? = inconclusive; · = no result shown.

SMILES	FMDV inh	Sm TGR inh	Cycloheximide cs	Shiga inhibitor
CC(=O)NCc1ccc(C(=O)CCl)cc1	32µM*	11µM*	1	-9
COc1ccc(NC(=O)c2cc3c(=O)n(Cc4ccco4)ccc3nc2C)c(OC)c1	-3%	?	·	·
Cc1nn2c(C)c(C(=O)NCc3cccc(Br)c3)cnc2c1-c1ccccc1	-4%	-9%	·	·
O=C(Nc1nc(-c2ccc(Cl)s2)cs1)c1ccccc1	-17%	-5%	42*	45
COc1cc(NC(=O)COc2cc(O)c3c(c2)OC(C)(C)CC3=O)cc(OC)c1	-33%	-20%	7	3
CC(=O)Nc1sc(N/N=C/c2ccccc2F)nc1-c1ccc(C)cc1	74%	32µM*	42*	92*
COC(=O)N/N=C/c1cccnc1	-9%	2%	-4	-7
Cc1ccc(CCC(=O)Nc2ccc(CC(=O)O)cc2)o1	6%	?	9	-8
O=C(Oc1cccc(/C=N/NC(=O)c2ccccn2)c1)c1ccc([N+](=O)[O-])cc1	-30%	-3%	-1	-18
COc1cc2cc(CN(Cc3nnnn3C3CCCC3)C3CCCC3)c(=O)[nH]c2cc1OC	·	-14%	-3	-4
O=[N+]([O-])c1cc(/C=N\Nc2nc(-c3ccccc3)cs2)ccc1O	20%	-34%	23*	93
Cc1cccc(NC(=O)CSc2nnc(-c3cc(C)n(-c4ccccc4)c3C)o2)c1C	6%	-23%	25*	33*
O=C(COc1ccccc1[N+](=O)[O-])NCc1cccnc1	-16%	-9%	-2	3
O=C(Nc1cccc(Cl)c1)OCCOc1ccccc1	48%	1%	56*	75*
O=C1NCCC/C1=N/Nc1cc(F)ccc1F	52%	4%	36*	42*
CCOc1ccc2oc(C(=O)NC3CCN(Cc4ccccc4)CC3)c(C)c2c1	?	17%	-3	12
CC(C)C(N)C(=O)O (stereo not given)	-10%	·	·	·
CCCCN(CC)C(=O)CSc1nc2n[nH]c(C)c2c(=N)n1-c1cccc(Cl)c1	?	9%	·	·
CC(=O)N1N=C(c2cccc([N+](=O)[O-])c2)OC1c1ccc(Br)cc1 (stereo not given)	10%	10%	-3	-5
O=C1Cc2ccccc2Sc2cc(OCCCN3CCCCC3)ccc21	-17%	-3%	-1	-4
CCOC(=O)c1cc(OC(=O)c2cc(OC)c(OC)c(OC)c2)n(-c2ccccc2)n1	0%	-10%	·	·
O=C(CSc1cccc2cccnc12)N1CCCC1	?	2%	42*	37*
CCOC(=O)c1c(C)[nH]c(C=Nc2ccc(OC)cc2)c1O	1%	-17%	20*	84*
COc1ccc(CCNC(=O)c2c(C)nn(-c3ccc(F)cc3)c2-n2cccc2)c(OC)c1OC	?	9%	·	·
CCc1ccc(CN2C(=O)c3ccccc3C2C(=O)NC2CCCCCC2)cc1 (stereo not given)	-11%	-9%	·	·
SMILES	FMDV inh	Sm TGR inh	Cycloheximide cs	Shiga inhibitor
COc1cc2oc(=O)c(CC(=O)N3CCCCC3)c(C)c2cc1Cl	9%	10%	·	·
COCCNC(=O)c1ccc2c(c1)ncn2-c1cccc(C)c1	30%	-1%	15*	30
CN(C)c1cccc2c(C=C(C#N)C#N)ccc(N(C)C)c12	-22%	25µM*	-2	-5
CN(CCc1ccccc1)C(=O)CCc1nnc(Cc2ccc3c(c2)OCO3)o1	28%	?	13*	32
N#C/C(=C\C1CC=CCC1)c1nc2ccccc2[nH]1 (stereo not given)	?	-12%	27*	48
CC(C)(C)Nc1nc(-c2ccc3c(c2)CCN3C(=O)C2CC2)cs1	11%	0%	43*	98*
Cc1ccc(F)cc1NCC(=O)Nc1ccc(Br)cc1	66%	3%	31*	58*
O=C(COc1cccc2cccnc12)Nc1ccccc1	64%	3%	34*	56
O=C(Nc1ccc(C(=O)NCc2ccccc2)cc1)C1=CSCCO1	68%	-7%	28*	38*
COc1ccc(/C=N/NC(=O)c2ccc(O)cc2)cc1CN1CCCc2ccccc21	40µM*	-6%	11	16
Cc1cc(C)n(-c2nnc3c4ccccc4n(C)c3n2)n1	-4%	8%	44*	113*
Cc1cc(NC(=O)CSc2nc3cc(Cl)ccc3o2)no1	-10%	6%	-3	-7
O=C(COc1ccc(Br)cc1Br)NC(=S)N1CCCc2ccccc21	-9%	-7%	48*	54
COc1cc(/C=C/[N+](=O)[O-])ccc1O	?	35µM*	-8	-27
Cc1cc(O)c(C(c2ccccc2)N2CCN(C)CC2)c(=O)n1Cc1ccco1 (stereo not given)	-16%	5.6µM*	·	·
CCOc1ccc(NC(=O)c2c(NCc3ccc(C)o3)sc3c2CCCCC3)cc1	-12%	8.9µM*	·	·
O=C(O)Cc1nc(-c2cccnc2)sc1-c1ccc(Br)cc1	2%	11µM*	1	-13
O=C1Nc2ccccc2/C1=N/c1sc2c(c1C(=O)NCCc1ccccc1)CCCC2	1%	?	34	39*
CC1=C(c2ccc(C(C)C)cc2)S(=O)(=O)N=C1N1CCN(c2ccccc2F)CC1	6%	-2%	·	·
Cc1ccc(C)c(NC(=O)N2CCC(N3CCN(Cc4ccc(F)cc4)C(=O)C3=O)CC2)c1	-4%	-3%	·	·
CCOc1ccc(C(=O)N2CCCC2)cc1	36%	-2%	7	14
COc1ccc(NC(=O)Cn2c(SCc3cccc(Cl)c3)nc3ccncc32)c(OC)c1OC	-3%	-4%	·	·
COc1ccc(NC(=O)c2ccc3c(c2)OCO3)cc1S(=O)(=O)N1CCOCC1	-3%	·	·	·
CC(=O)c1cc(-c2ccccc2)n(CCC(=O)NCc2ccc(C)cc2)c1C	4%	1%	·	·
C=C1c2ccccc2O[C@H](C(=O)OCC)[C@@H]1CCC(C)C (tested in a mixture with another compound)	·	·	9	i
SMILES	FMDV inh	Sm TGR inh	Cycloheximide cs	Shiga inhibitor
CC1(C)C(=O)C=C[C@]2(C)[C@H]3CC[C@@]4(C)[C@H](c5ccoc5)OC(=O)[C@H]5O[C@]54[C@]3(C)[C@H](O)C[C@@H]12	0%	-4%	21*	46
CCn1cc(/C=N/NC(=O)c2cc3c(ccc4ccccc43)o2)c2ccccc21	0%	11%	10	-25
COc1ccc(NC(=O)c2oc3ccccc3c2NC(=O)c2ccco2)c(OC)c1	-22%	-24%	11*	16
COCc1nc2oc3ccc(C)cc3c(=O)c2cc1C(=O)OC	-10%	0%	23*	42
CCc1ccc(C(=O)CC2(O)C(=O)N(Cc3ccc(C)cc3)c3ccccc32)cc1 (stereo not given)	-14%	-2%	·	·
O=C(Nc1nc2ccccc2n1CCN1CCOCC1)c1ccc(Cl)cc1	-6%	-2%	12*	50*

Bioassay records deposited in PubChem by National Center for Advancing Translational Sciences (NCATS).
